This note sets out measurements from PubChem BioAssay.

Active and inactive are the calls of the source. Unless noted, the rule behind the calls is not given here.

The test system of experiment [1] is Wnt5a (protein binding on small-molecule microarray). The experiment is described as follows: Wnt5a binders on small-molecule microarray, primary screen, biophysical, 635/667 nm fluorescence (AID 1142).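 Note: fluorescence read at 667 nm with signal to noise per printed feature.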 To be noted: 635 nm fluorescence, higher = more signal.
Experiment [2] can be described thus: cell viability in Huh7 cells, primary screen, cytotoxicity control for HCV replication inhibitor project, CellTiter-Glo luminescence, basal, 48 h (AID 1143).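 Note: Huh7 hepatoma cells carrying a hepatitis C replication reporter with no stimulus; test concentration not given here.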 To be noted: Huh7 HCV replicon, higher = more signal, called active from +8 up or from −8 down.
Experiment [3] is described as follows: P. aeruginosa biofilm formation inhibitors, primary screen, PAO1 strain, BacTiter-Glo luminescence, LB-PBS (AID 1144). To be noted: 12 h, higher = more signal.
Experiment [4] can be described thus: CREB reporter modulators without forskolin, primary screen, cell-based, PC12, CRE-LacZ reporter, unstimulated (AID 1145). The following applies: no forskolin, luminescence, 4.5 h, higher = more signal, called active from +8 up or from −8 down.
Experiment [5] in a line: CREB reporter modulators under forskolin, primary screen, cell-based, PC12, CRE-LacZ reporter, forskolin-stimulated (AID 1146).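 Note: PC12 cells with 6xCRE LacZ reporter stimulated by forskolin 10 µM; beta-galactosidase reporter signal reflecting CREB driven transcription.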 The following applies: luminescence, 4.5 h, higher = more signal, called active from +8 up or from −8 down.
Experiment [6] deals with Streptavidin (Streptomyces avidinii) (UniProt P22629). The experiment in a line: streptavidin binders on small-molecule microarray, primary screen, artefact control for SMM compound annotation, biophysical, 635/667 nm fluorescence (AID 1147).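 Note: signal reflects streptavidin binding to arrayed compounds as a control protein.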 To be noted: streptavidin binding, higher = more signal.
Streptavidin (Streptomyces avidinii), sequence (P22629 whole entry, looked up): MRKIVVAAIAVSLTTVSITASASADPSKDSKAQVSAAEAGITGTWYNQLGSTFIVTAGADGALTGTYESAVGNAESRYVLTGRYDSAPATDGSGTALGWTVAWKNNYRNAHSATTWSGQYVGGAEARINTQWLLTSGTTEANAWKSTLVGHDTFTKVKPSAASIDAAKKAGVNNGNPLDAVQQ
Experiment [7] can be described thus: small-molecule binders of probe aInhba, primary screen, biochemical, small-molecule microarray, 635/667 nm fluorescence (AID 1148).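 Note: score merges 667nm spot fluorescence with signal-to-noise for antibody binding to printed compounds.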 The following applies: higher = more signal.
In experiment [8] the target is Torsin-1A (Homo sapiens) (UniProt O14656). The experiment in a line: torsin A binders from cell lysate, primary screen, small-molecule microarray, wild-type, 635/667 nm (AID 1149). To be noted: COS7 hTOR1A-WT lysate, 635 nm fluorescence, higher = more signal.
Torsin-1A (Homo sapiens), sequence (O14656 whole entry, looked up): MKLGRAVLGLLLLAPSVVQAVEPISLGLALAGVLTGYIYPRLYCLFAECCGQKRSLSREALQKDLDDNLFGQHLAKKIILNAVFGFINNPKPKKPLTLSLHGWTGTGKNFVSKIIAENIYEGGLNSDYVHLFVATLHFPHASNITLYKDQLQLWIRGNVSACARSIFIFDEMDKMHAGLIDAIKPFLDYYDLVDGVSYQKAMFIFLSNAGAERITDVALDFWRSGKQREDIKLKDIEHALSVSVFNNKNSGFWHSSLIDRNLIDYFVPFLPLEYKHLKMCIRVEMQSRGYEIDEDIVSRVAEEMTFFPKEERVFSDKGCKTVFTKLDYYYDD
Experiment [9] shares this target. The experiment is described as follows: small-molecule binders of mutant TOR1A in lysate, primary screen, cell lysate, small-molecule microarray, COS7 lysate, 635/667 nm fluorescence (AID 1150).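 Note: score pools 667 nm emission and signal to noise measuring lysate protein binding.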 The following applies: COS7 hTOR1A mutant lysate, 635 nm fluorescence, higher = more signal.
Experiment [10] deals with Sonic hedgehog protein (Shh). The experiment is described as follows: small-molecule binders of Shh protein, primary screen, biochemical, small-molecule microarray, 635/667 nm fluorescence (AID 1151).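 Note: Shh protein binding to compounds spotted on small-molecule microarray slides; score combines spot fluorescence intensity with signal-to-noise across triplicate slides.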 The following applies: small-molecule microarray binding, 635 nm fluorescence; higher = more signal.
The nature of experiment [11]: E. coli DRC41 culture turbidity changes, primary screen, E. coli filamentation inducer project, strain DRC41, OD650, 48 h (AID 1152).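 Note: E. coli MC1000 strain DRC41 lacking acrAB efflux pump and sulA.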 The following applies: E. coli DRC41 (acrAB sulA), higher = more signal, called active from +8 up or from −8 down.
A short description of experiment [12]: small-molecule binders of probe aLefty1, primary screen, biochemical, small-molecule microarray, 635/667 nm fluorescence (AID 1153).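 Note: score merges spot fluorescence with signal-to-noise ratio from the scanned slide images.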 To be noted: higher = more signal.
A short description of experiment [13]: PSAC antagonists in infected red cells, primary screen, cell-based, P. falciparum Indochina, OD700, 1 h (AID 1154). To be noted: P. falciparum Indochina infected RBC osmotic lysis, higher = more signal, called active from +8 up or from −8 down.
Experiment [14] is described as follows: PSAC antagonists in infected red cells, primary screen, cell-based, P. falciparum Indochina, OD700, 2 h (AID 1155).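 Note: lysis reports solute entry through the parasite surface anion channel PSAC; channel blockers reduce lysis of infected cells.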 The following applies: P. falciparum Indochina infected erythrocytes, osmotic lysis OD700; higher = more signal, called active from +8 up or from −8 down.
The nature of experiment [15]: osmotic lysis modulators in infected erythrocytes, primary screen, PSAC antagonist project, cell-based, P. falciparum Indochina, OD700, 3 h (AID 1156). To be noted: higher = more signal, called active from +8 up or from −8 down.
Experiment [16] can be described thus: PSAC antagonists in infected red cells, primary screen, cell-based, P. falciparum Indochina, OD700, 18 h (AID 1157). The following applies: P. falciparum Indochina infected erythrocytes, osmotic lysis OD700, 18 h; higher = more signal, called active from +8 up or from −8 down.
Experiment [17] can be described thus: modulators of S6 phosphorylation in cells, primary screen, cell-based, A549, cytoblot, luminescence, serum-stimulated (AID 1158).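 Note: serum-stimulated A549 lung adenocarcinoma cells; signal is phosphorylated S6 detected by cytoblot immunostaining with HRP secondary.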 To be noted: A549 phospho-S6 cytoblot, 5 h, higher = more signal.
Experiment [18] has as its target NADPH oxidase 2 (Homo sapiens) (UniProt P04839). The experiment is described as follows: NOX2-dependent H2O2 signal modulators, primary screen, NOX inhibitor project, cell-based, HEK293-NOX2, PMA-stimulated, Amplex Red fluorescence (AID 1159). Note: test concentration not given here. The following applies: 45 min, higher = more signal, called active from +8 up or from −8 down.
Experiment [19] concerns the target NADPH oxidase 4 (Homo sapiens) (UniProt Q9NPH5). The experiment in a line: NOX4-dependent H2O2 signal modulators, primary screen, NOX inhibitor project, cell-based, HEK293-NOX4, tetracycline-induced, Amplex Red fluorescence (AID 1160). To be noted: 45 min, higher = more signal, called active from +8 up or from −8 down.
Experiment [20] concerns the target NADPH oxidase 5 (Homo sapiens) (UniProt Q96PH1). The experiment in a line: NOX5-dependent H2O2 signal modulators, primary screen, NOX inhibitor project, cell-based, HEK293-NOX5, Amplex Red fluorescence (AID 1161). The following applies: HEK293-NOX5, ionomycin, 45 min, higher = more signal.

NADPH oxidase 5 (Homo sapiens), sequence (Q96PH1 whole entry, looked up): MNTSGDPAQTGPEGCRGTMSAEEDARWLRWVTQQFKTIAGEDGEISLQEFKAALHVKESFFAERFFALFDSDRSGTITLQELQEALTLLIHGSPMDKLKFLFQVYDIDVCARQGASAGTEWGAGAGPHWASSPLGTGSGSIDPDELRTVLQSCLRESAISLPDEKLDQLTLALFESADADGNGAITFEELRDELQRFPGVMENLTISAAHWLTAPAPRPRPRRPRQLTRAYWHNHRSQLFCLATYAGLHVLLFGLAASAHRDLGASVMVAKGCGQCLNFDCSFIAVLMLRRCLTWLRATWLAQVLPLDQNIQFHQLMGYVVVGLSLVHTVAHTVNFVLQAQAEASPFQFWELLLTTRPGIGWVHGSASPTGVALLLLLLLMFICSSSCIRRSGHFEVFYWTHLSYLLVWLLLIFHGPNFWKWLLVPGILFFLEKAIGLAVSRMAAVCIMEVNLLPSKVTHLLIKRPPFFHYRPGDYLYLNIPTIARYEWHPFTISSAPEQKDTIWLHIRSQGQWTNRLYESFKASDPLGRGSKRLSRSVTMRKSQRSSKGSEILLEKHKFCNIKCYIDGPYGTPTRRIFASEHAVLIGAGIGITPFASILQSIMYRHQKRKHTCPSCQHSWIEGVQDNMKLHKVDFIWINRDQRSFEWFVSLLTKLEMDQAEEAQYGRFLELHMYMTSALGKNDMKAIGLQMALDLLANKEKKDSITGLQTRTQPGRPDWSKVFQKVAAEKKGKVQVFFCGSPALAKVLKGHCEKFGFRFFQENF
NADPH oxidase 2 (Homo sapiens), sequence (P04839 whole entry, looked up): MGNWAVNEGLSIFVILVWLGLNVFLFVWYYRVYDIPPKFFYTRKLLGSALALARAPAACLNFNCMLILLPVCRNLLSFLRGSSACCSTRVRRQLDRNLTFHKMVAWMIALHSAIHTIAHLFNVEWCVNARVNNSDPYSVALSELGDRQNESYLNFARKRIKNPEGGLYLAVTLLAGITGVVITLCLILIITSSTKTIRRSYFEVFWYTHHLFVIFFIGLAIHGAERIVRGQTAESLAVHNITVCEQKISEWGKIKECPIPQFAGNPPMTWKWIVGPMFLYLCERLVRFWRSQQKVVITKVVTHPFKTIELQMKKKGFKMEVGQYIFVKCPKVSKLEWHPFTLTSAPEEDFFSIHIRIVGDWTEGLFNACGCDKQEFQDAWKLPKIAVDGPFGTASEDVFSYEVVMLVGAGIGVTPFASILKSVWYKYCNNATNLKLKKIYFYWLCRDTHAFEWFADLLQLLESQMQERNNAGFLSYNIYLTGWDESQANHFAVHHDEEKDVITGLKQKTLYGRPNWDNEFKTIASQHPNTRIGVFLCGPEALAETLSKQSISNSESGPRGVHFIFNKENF
NADPH oxidase 4 (Homo sapiens), sequence (Q9NPH5 whole entry, looked up): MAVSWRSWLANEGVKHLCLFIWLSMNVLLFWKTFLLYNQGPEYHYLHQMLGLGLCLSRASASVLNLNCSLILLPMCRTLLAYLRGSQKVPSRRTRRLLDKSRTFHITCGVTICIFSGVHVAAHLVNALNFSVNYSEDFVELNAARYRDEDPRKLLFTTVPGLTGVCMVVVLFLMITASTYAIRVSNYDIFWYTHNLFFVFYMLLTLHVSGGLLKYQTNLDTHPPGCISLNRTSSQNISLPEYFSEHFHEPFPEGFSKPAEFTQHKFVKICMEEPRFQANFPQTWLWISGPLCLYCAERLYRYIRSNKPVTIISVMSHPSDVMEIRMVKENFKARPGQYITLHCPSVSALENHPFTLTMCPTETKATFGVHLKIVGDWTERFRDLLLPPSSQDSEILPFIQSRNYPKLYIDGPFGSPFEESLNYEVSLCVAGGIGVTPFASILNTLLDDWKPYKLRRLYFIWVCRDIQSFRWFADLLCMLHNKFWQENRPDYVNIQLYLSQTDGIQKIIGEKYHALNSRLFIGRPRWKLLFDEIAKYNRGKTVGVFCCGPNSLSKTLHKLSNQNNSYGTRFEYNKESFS

Consider `CN1C(=O)C2C(C1=O)C1C=C(CCCO)C2C(c2ccc(CN3CCCC3)cc2)N1C` (stereo not given), for which the composite z-score in [1] is -0.205; in experiment [6], -0.383; in experiment [7], -0.157; in experiment [8], 0.33; in experiment [9] it was -0.287; in experiment [10], 0.207. In addition, in experiment [12], the composite z-score was determined as 0.0811. In addition, the z-score in [2] was -0.202 (inactive); in experiment [3], 0.675 (inactive); in [4], -0.0743 (inactive); in experiment [5] it was -0.436 (inactive); in experiment [11] it was -0.204 (inactive); in experiment [13] it was 1.51 (inactive). Also, the z-score is 0.621 (inactive) in experiment [14]; 0.914 (inactive) in experiment [15]; 0.378 (inactive) in experiment [16]; 0.318 in experiment [17]; -2.14 (inactive) in experiment [18]; -1.25 (inactive) in experiment [19]. In experiment [20], this compound showed a z-score of -0.91.

`CC(CCC(=O)OC[C@H]1O[C@H](C#Cc2ccccc2)C=C[C@@H]1Oc1ccc(C)cc1)=NOC[C@@H](O)[C@H]1O[C@@H]2OC(C)(C)O[C@@H]2[C@H]1O`: the composite z-score was -0.598 in [1]; -0.564 in experiment [6]; -0.178 in experiment [7]; -0.526 in experiment [8]; -0.617 in experiment [9]; -0.108 in [10]. Besides, the composite z-score in experiment [12] is -0.193. The z-score in experiment [2] was -0.416 (inactive); in experiment [3], -0.025 (inactive); in experiment [4] it was 0.099 (inactive); in experiment [5], 0.0046 (inactive); in experiment [11], 0.715 (inactive); in experiment [13], 14.2 (active). The z-score in experiment [14] was 1.9 (inactive); in experiment [15], 0.0766 (inactive); in experiment [16], 1.05 (inactive); in experiment [17], 0.078; in experiment [18] it was -1.55 (inactive); in [19], -0.00198 (inactive). For the same compound, the z-score in experiment [20] was -1.2.

As for `COc1ccc(O[C@H]2C=C[C@@H](c3ccccc3)O[C@@H]2COC(=O)CCC(C)=NOCC[C@@H]2C=C[C@H](OC(C)=O)[C@@H](COC(C)=O)O2)cc1`, the composite z-score in experiment [1] was -0.0096; in experiment [6], 0.0903; in [7], -0.0736; in experiment [8], 1.56; in experiment [9] it was 0.43; in experiment [10], 0.661. For the same compound, in experiment [12], the composite z-score is -0.0176. For the same compound, the z-score in [2] was -1.06 (inactive); in [3], 0.57 (inactive); in [4] it was 0.918 (inactive); in experiment [5] it was 0.378 (inactive); in [11], -0.445 (inactive); in [13], 8.07 (active). Moreover, the z-score in experiment [14] is 1.2 (inactive); in [15], 1 (inactive); in experiment [16] it was 0.588 (inactive); in [17] it was -0.268; in [18], -1.64 (inactive); in experiment [19], -0.327 (inactive). The compound further came in with a z-score in experiment [20] of -2.19.

Consider `CCCNC(=O)OC[C@H]1O[C@H](CCON=C[C@@H](OC)[C@H](C)C=CCC(=O)OC)C=C[C@@H]1Oc1ccc(OC)cc1`, for which the composite z-score was -0.0615 in experiment [1]; -0.351 in experiment [6]; -0.206 in experiment [7]; 0.525 in [8]; 0.422 in [9]; 1.05 in experiment [10]. The compound further came in with a composite z-score in experiment [12] of 0.0889. The z-score in experiment [2] is -0.444 (inactive); in [3] it was 1.18 (inactive); in experiment [4], 3.46 (inactive); in experiment [5] it was 0.963 (inactive); in [11], -0.042 (inactive); in [13] it was 4.4 (inactive). Further, the z-score was 0.143 (inactive) in experiment [14]; -0.0652 (inactive) in [15]; 0.368 (inactive) in experiment [16]; 0.0604 in experiment [17]; -1.56 (inactive) in experiment [18]; 0.00725 (inactive) in [19]. The compound also returned a z-score in experiment [20] of -2.76.
